Several values for one entry are separate records, joined by “and”; a condition that tells them apart may be missing. Equal entries are not always repeated. Hit rate of the full screen: of about 350,000 compounds, about 990 (0.28%) were called active. Another 2% or so got no clear call; they are omitted. Calls come from the whole dose curve; as a rule, active = well fitted inhibition curve with a large enough effect; inconclusive = small, poorly fitted or top-dose-only effect; inactive = no such curve, though single readings can be large or run the other way. The sample as a whole holds a higher share of actives than the screen did. Where a structure was tested more than once in an assay, its records may differ in their call.
% is set by controls: 0 for no effect and ±100 for the full control effect; potency is the fitted concentration of half-maximal effect.

In this experiment the target is Tyrosyl-DNA phosphodiesterase 1 (Homo sapiens) (UniProt Q9NUW8). As to the kind of experiment: qHTS Assay for Inhibitors of Tyrosyl-DNA Phosphodiesterase (TDP1). Note: nearly all actives have a fitted effect of over 40% in size. To be noted: recombinant TDP1, AlphaScreen DNA substrate cleavage; series mostly up to 130 µM; activity change, negative = inhibition: at the top concentration. From the text: NIH Molecular Libraries Probe Production Network [MLPCN]
Chain of Tyrosyl-DNA phosphodiesterase 1 (Homo sapiens) (Q9NUW8 whole entry, looked up): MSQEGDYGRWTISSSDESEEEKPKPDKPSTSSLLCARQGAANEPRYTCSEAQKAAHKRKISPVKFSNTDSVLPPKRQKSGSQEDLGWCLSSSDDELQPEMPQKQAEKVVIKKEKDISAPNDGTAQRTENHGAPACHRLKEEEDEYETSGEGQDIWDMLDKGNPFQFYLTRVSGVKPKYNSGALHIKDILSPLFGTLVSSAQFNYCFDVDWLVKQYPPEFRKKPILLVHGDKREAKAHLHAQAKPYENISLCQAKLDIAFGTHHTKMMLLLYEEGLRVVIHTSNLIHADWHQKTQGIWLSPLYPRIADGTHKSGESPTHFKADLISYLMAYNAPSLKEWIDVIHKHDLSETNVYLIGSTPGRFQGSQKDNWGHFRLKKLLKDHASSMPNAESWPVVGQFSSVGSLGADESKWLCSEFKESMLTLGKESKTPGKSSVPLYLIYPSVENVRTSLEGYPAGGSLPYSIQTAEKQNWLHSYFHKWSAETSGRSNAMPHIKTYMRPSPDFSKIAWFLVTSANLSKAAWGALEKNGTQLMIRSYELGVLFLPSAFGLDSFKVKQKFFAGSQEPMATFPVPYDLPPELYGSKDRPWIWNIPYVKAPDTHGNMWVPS
NIH Chemical Genomics Center [NCGC]
Assay Provider: Yves Pommier and Christophe Marchand, National Cancer Institute
Assay Title: qHTS Assay for Inhibitors of Tyrosyl-DNA Phosphodiesterase (TDP1); note: nearly all actives have a fitted effect of over 40% in size
Human tyrosyl-DNA phosphodiesterase I (Tdp1) is a rational anticancer target because this enzyme is involved in the repair of DNA lesions created by the trapping of human DNA topoisomerase I (Top1) following treatment by anticancer agents such as camptothecins. Recombinant Tdp1 was expressed and purified from E. coli in the laboratory (Anthony et al, Nucleic Acids Research, 2007, Vol. 35, 4474-4484). A Tdp1 DNA substrate bearing a 5' biotin and a 3' phospho-tyrosine was obtained by custom synthesis. This oligonucleotidic DNA substrate was subsequently coupled to a fluorescein isothiocyanate (FITC) group via the free amino group present on the phospho-tyrosine. Tdp1 was screened against the NCGC small molecule library using the AlphaScreen (AS) detection method in which a streptavidin donor AS bead is bound at the 5' end and an anti-FITC AS acceptor bead is bound at the 3' end of the DNA oligonucleotidic substrate. In the presence of Tdp1, the enzyme cleaves the tyrosine-FITC group, leaving a 3' end phosphate on the DNA substrate. This cleavage reaction results in a loss of signal in AS.
[1] 3 ul of buffer is dispensed in columns 3 & 4 as negative control (no enzyme and maximum signal),
[2] 3 ul of enzyme (1 nM final) is dispensed in columns 1,2, 5-48,
[3] 1 ul of substrate (15 nM final) is dispensed throughout the plate,
[4] 1 ul of AS donor/acceptor bead mix (10 ug/ml final) is dispensed throughout the plate
3 ul of Tdp1 enzyme is dispensed to 1536-well Kalypsys black solid bottom plates. Compounds and controls (23 nl) are transferred via Kalypsys Pin Tool. The plates are incubated for 15 min at room temperature, and then 1 ul of substrate is added to start the reaction. After 5 min incubation at room temperature, 1 ul of AS donor/acceptor bead mix is added and the plates are further incubated for 10 min at room temperature. The detection is then performed on a PerkinElmer Envision reader.
Background: In qHTS, concentration-response curves come from the screen itself.
`CCc1ccc(NC(=O)CN2CCSc3ccc(S(=O)(=O)N4CCCC4)cc32)cc1`: the “activity change, negative = inhibition” value is 8.88% (inactive).

As for `COC(=O)c1ccccc1NC(=O)c1ccc(C#N)cc1`, the “activity change, negative = inhibition” value was -0.089% (inactive). Turning to `NC(=O)C1CCN(C(=O)c2cccc(NC(=O)c3nsc4ccccc34)c2)CC1`, the “activity change, negative = inhibition” value was 2.7% (inactive). In the case of `COc1cc(F)c(S(=O)(=O)N2CCCN(S(=O)(=O)c3ccc(N)cc3)CC2)c(F)c1`, the “activity change, negative = inhibition” value is 2.59% (inactive).

Take `COc1ccc(C(=O)Nc2ccc(-n3nncc3-c3ccccc3)cc2)cc1OC`: the “activity change, negative = inhibition” value is 10.4% (inactive). The same measure, in the same setting: for `COc1ccc(C(=O)NCc2cn3ccccc3n2)cc1` the value was 4.76% (inactive); for `O=C(CCNC(=O)c1ccccc1Cl)NN=Cc1ccco1`, -19.3% (inactive). With `O=C(O)CCC(=O)N(Cc1cccs1)Cc1cccs1`, the Potency is 70.8 µM (active). For `N#CN1CCC(NS(=O)(=O)c2cccc(F)c2)C1` (centres undefined), the “activity change, negative = inhibition” value was -0.0717% (inactive). `Cc1ccc(Cl)cc1NC(=O)C(C)n1nnc2sc(-c3ccccc3)cc2c1=O` (centres undefined): the “activity change, negative = inhibition” value was 2.33% (inactive). Still for that read-out and setting: for `Cc1cc(CN(C)C(=O)c2cc(COc3ccc(C)c(C)c3)on2)n[nH]1` the value was 4.51% (inactive).

With `CC1(C)CCc2cc(S(=O)(=O)N3CCN(c4nc(-c5cccs5)nc5ccccc45)CC3)ccc2O1`, the “activity change, negative = inhibition” value is 1.18% (inactive). `COc1cccc(NC(=O)c2ccc3nc(CCc4ccccc4)oc3c2)c1`: the “activity change, negative = inhibition” value was 4.14% (inactive). Still for that read-out and setting: the same measure for `CC(O)c1nc2ccccc2n1Cc1ccc([N+](=O)[O-])cc1` (centres undefined): 0% (inactive); for `O=C(O)CCC(=O)N(Cc1ccccc1)Cc1ccccc1`: 2.81% (inactive); for `Cc1cc(/C=C2\SC(=Nc3ccc(N4CCOCC4)cc3)N(C)C2=O)c(C)n1-c1cccnc1`: 5.26% (inactive). Regarding `O=C(OCC#CCSc1nnc(-c2ccco2)o1)c1ccc(F)cc1`, the “activity change, negative = inhibition” value is -3.06% (inactive). Take `C=CC1=C(C(=O)O)N2C(=O)[C@@H](NC(=O)/C(=N\OCC(=O)O)c3csc(N)n3)[C@H]2SC1`: the Potency is 14.1 µM (active). As for `CO/N=C(\C(=O)N[C@@H]1C(=O)N2C(C(=O)O)=C(COC(C)=O)CS[C@H]12)c1csc(N)n1` (stereo in doubt), the Potency entry is “inactive and 10 µM (active) and 20 µM (active)”. For `CCOC(=O)c1scc(-c2ccccc2)c1S(=O)(=O)Nc1ccccc1F`, the “activity change, negative = inhibition” value is 1.95% (inactive). With `Cc1ccccc1NC(=O)CN1C(=O)N/C(=C\c2cccn2-c2cccc(C(=O)O)c2)C1=O`, the Potency is 1.41 µM (active). Take `Cc1ccc(CCC(=O)Nc2ncc(Cc3cc(Cl)ccc3Cl)s2)o1`: the “activity change, negative = inhibition” value is 2.56% (inactive). The same measure, in the same setting: the same measure for `CCCNC(=O)CN(Cc1ccccc1F)S(=O)(=O)c1ccc(C)cc1`: 0% (inactive); for `CC(=O)c1sc2nc(SCC(=O)N3CCCCC3)[nH]c(=O)c2c1C`: -13% (inactive). Consider `NC(=O)CSc1nnc(NC(=O)c2ccc3ccccc3c2)s1`, for which the “activity change, negative = inhibition” value is -9.3% (inactive). In the case of `Cc1ccc(NC(=O)CSc2nc(CSc3ccc(C)cc3)cc(=O)[nH]2)cc1`, the “activity change, negative = inhibition” value was 0% (inactive).

As for `C=C1c2cccc(OC)c2O[C@H](C(=O)OCC)[C@@H]1CCCCCC`, the Potency is 35.5 µM (active).

As to `Oc1ccc(/C=C/c2c(F)cccc2F)c2cccnc12`, the “activity change, negative = inhibition” value is -16.6% (inactive). As to `Cc1cccc(NC(=O)CN2C(=O)c3ccccc3C2=O)c1C`, the “activity change, negative = inhibition” value was 3.47% (inactive). Consider `O=S1(=O)N=C(Oc2cccc(Br)c2)c2ccccc21`, for which the “activity change, negative = inhibition” value was 1.26% (inactive). As to `Oc1ccc(Cl)cc1C1C=C(c2ccc3c(c2)OCO3)NC(c2ccc(F)c(Br)c2)N1` (centres undefined), the “activity change, negative = inhibition” value was 1.96% (inactive). Still for that read-out and setting: the same measure for `CN(CCOc1ccccc1)C(=O)c1cc(-c2ccco2)nc2ccccc12`: -10% (inactive); for `CC(C)c1ccc(NC(=O)c2ccc(Cn3nc(N4CCN(c5ccccc5)CC4)ccc3=O)o2)cc1`: 0% (inactive).

Take `N#CN1CCC(NC(=O)c2ccc(F)cc2)CC1`: the “activity change, negative = inhibition” value is 0.796% (inactive). As for `CCn1c(COc2ccccc2)nnc1SCC(=O)NCc1ccco1`, the “activity change, negative = inhibition” value is -2.53% (inactive). Regarding `Cc1ccc(Cn2ncc3c4sc(C)cc4n(C)c3c2=O)c(C)c1`, the “activity change, negative = inhibition” value is -17.4% (inactive). As for `O=C(Nc1ccc2nc(SCCOc3ccccc3Cl)sc2c1)c1ccco1`, the “activity change, negative = inhibition” value was -0.521% (inactive). Consider `CN(C)Cc1cn(-c2ccccc2)nc1-c1ccccc1`, for which the “activity change, negative = inhibition” value is 0.719% (inactive).

For `Cc1nn(-c2ccc(N3CCCCC3)nn2)c(C)c1CCC(=O)NCc1ccc(F)cc1`, the “activity change, negative = inhibition” value is 0.649% (inactive). In the case of `Cc1nn2c(=O)cc(COC(=O)c3cccc(NC(=O)COc4ccccc4Cl)c3)nc2s1`, the “activity change, negative = inhibition” value was -1.25% (inactive). For the compound `COC(=O)Cc1ccc(N(Cc2ccccc2F)S(=O)(=O)c2ccc(Br)cc2)cc1`, the “activity change, negative = inhibition” value was 5.26% (inactive). For the compound `C=CCn1c(CSc2nc3ccccc3s2)nnc1SCC(=O)NCc1ccco1`, the Potency is 50.1 µM (active). For `Cc1ccc2nc(-c3ccncc3)cc(C(=O)Nc3ccc(OC(F)F)cc3)c2c1`, the Potency is 50.1 µM (active). As for `C=CC(COCc1ccccc1)N(Cc1ccccc1)S(=O)(=O)c1ccccc1Br` (centres undefined), the “activity change, negative = inhibition” value was -12.1% (inactive). Consider `CCCCNc1ccc(-c2nc(-c3ccncc3)no2)cc1[N+](=O)[O-]`, for which the “activity change, negative = inhibition” value is 0% (inactive). Consider `Cc1ccccc1Nc1nc(-c2cccnc2)cs1`, for which the Potency was 100 µM (active). As for `CC(C)c1ccc(NC(=O)C2CCN(c3nc(-c4ccc(C(C)C)cc4)no3)CC2)cc1`, the “activity change, negative = inhibition” value was 8.11% (inactive). Regarding `CCc1ccc(CNC(=O)CCc2nc(-c3cccs3)no2)cc1`, the “activity change, negative = inhibition” value is 1.31% (inactive).

In the case of `CCc1ccccc1NC(=O)c1ccc2nc(CCc3ccccc3)oc2c1`, the Potency entry is “inactive”.
